The values that follow come from PubChem BioAssay.

Usually inhibition stands for the relative decrease from the control value, in per cent.

Structures are written as SMILES. Unmarked numbers belong to inactive results. The source made the active and inactive calls.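 The calls were made as follows: active = inhibition at or above 50% relative to wild type and mutant plate controls; inactive = inhibition below 50%.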

This test can be described thus: inhibitors of Chlamydomonas gravitaxis, primary screen, whole organism, Chlamydomonas reinhardtii, WT vs cilia-less mutant, absorbance, 96-well (AID 463189).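 Also: 0% = wild type cc124 cells in DMSO and 100% = ciliumless bld1 mutant cells.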 Particulars: OD600 absorbance, 2 days, at 10 µM, active compounds read high.
With `O=C1C(SCCO)=C(SCCO)C(=O)c2ccccc21`, the inhibition was 152% (active). Consider `O=C1c2c(O)cc(O)cc2OC(c2ccc(O)c(O)c2)C1O` (stereo not given), for which the inhibition is -16.9%. For `COc1ccc2c(c1)c(CC(=O)O)c(C)n2C(=O)c1ccccc1`, the inhibition is 2.3%.

As to `CCN(c1nc(N)c(C(=O)N=C(N)N)nc1Cl)C(C)C`, the inhibition is 7.11%. Regarding `CC(C)C[C@H]1C(=O)N2CCC[C@H]2[C@]2(O)O[C@](NC(=O)[C@@H]3C=C4c5cccc6[nH]c(Br)c(c56)C[C@H]4N(C)C3)(C(C)C)C(=O)N12`, the inhibition was 9.22%. The figure for `N=C(N)c1ccccc1` is 7.5%; for `CCCN1C[C@H](CSC)C[C@@H]2c3cccc4[nH]cc(c34)C[C@H]21` it is 5.65%. Turning to `NCCCCN`, the inhibition is -2.36%. The result for `COC(=O)c1c(C)[nH]c(C)c1C(=O)c1ccccc1Cc1ccccc1` reads 0.163%. Turning to `Cc1cccc(C)c1OCC(C)N` (stereo not given), the inhibition is 7.46%. The result for `NCCNC(=O)c1ncsc1-c1cccc(F)c1` reads 0.32%; that for `N=C(N)SCCN`, -11.5%; that for `CCN(CC)CCOCCOC(=O)C1(c2ccccc2)CCCC1`, 5.28%. The result for `COc1cc(-c2ccc(=O)[nH]n2)ccc1OC(F)F` reads 8.84%; that for `CN(C)c1nc(N)c(C(=O)N=C(N)N)nc1Cl`, 1.32%. Consider `Cc1cccc(/C=C/c2ccccc2)n1`, for which the inhibition is 27.5%.

`CNCC(O)c1ccc(O)c(O)c1` (stereo not given): the inhibition was 4.49%. Take `CN1CCCC1CCOC(C)(c1ccccc1)c1ccc(Cl)cc1` (stereo not given): the inhibition is 11.5%. As to `CCCOC(=O)c1c(-c2ccccc2)nc(CC)c(C(=O)SCC)c1CCC`, the inhibition was 10.6%. With `O=Nc1c(-c2c(O)[nH]c3ccccc23)[nH]c2ccccc12`, the inhibition is 1.78%. In the case of `Cn1ccnc1`, the inhibition is 9.19%. For `NCCCNCCCCNCCCN`, the inhibition is -2.56%.

As to `C[C@H](Cc1ccc(O)c(O)c1)[C@@H](C)Cc1ccc(O)c(O)c1`, the inhibition is -6.71%. In the case of `C[C@](N)(Cc1ccc(O)cc1)C(=O)O`, the inhibition was 6.91%. The result for `CC(CCc1ccc(O)cc1)NCCc1ccc(O)c(O)c1` (stereo not given) reads -1.59%; that for `Nc1ncnc2c1nc(Br)n2C1OC2COP(=O)(O)O[C@@H]2C1O` (stereo not given in full), 7.89%; that for `O=C(O)C1=CCCN(CCON=C(c2ccccc2)c2ccccc2)C1`, -1.19%.

Regarding `CCCCNc1c(C(=O)OCC)c(C)nc2c1cnn2CC`, the inhibition was 8.88%. The figure for `NS(=O)(=O)c1cc2c(cc1Cl)NC(C1CC3C=CC1C3)NS2(=O)=O` (stereo not given) is -0.288%. The figure for `O=C(N[C@@H](Cc1ccccc1)C(=O)CCl)OCc1ccccc1` is 0.05%; for `C[N+](C)(C)CCO` it is 2.98%. For the molecule `CC(=O)Oc1ccccc1C(=O)O`, the inhibition is -5.84%. With `CC(CN(C)C)CN1c2ccccc2CCc2ccccc21` (stereo not given), the inhibition was 1.33%.

In the case of `O=C1Nc2ccc(I)cc2/C1=C/c1cc(Br)c(O)c(Br)c1`, the inhibition was -6.77%. The figure for `OCC1NCC(O)C(O)C1O` (stereo not given) is -0.461%; for `COc1cc2c(CCNC(C)=O)c[nH]c2cc1Cl` it is 4.11%; for `Cc1cc(NC(=O)Nc2ccc3c(ccn3C)c2)sn1` it is 5.1%. The result for `OC[C@H]1O[C@@H](n2cnc3c(Nc4ccccc4)ncnc32)C(O)[C@H]1O` (stereo not given in full) reads -0.892%; that for `CNC(=O)[C@H]1O[C@@H](n2cnc3c(NCc4cccc(I)c4)ncnc32)C(O)[C@H]1O` (stereo not given in full), 1.77%; that for `CC(C)NC[C@H](O)c1ccc(O)c(O)c1`, 8.51%.
